Source: PubChem BioAssay
Activity calls are given as the source filed them. The rule behind the calls is not given here.

Target: Pantothenate synthetase (Mycobacterium tuberculosis (strain ATCC 25618 / H37Rv)) (UniProt P9WIL5)
Experiment: Coupled enzyme confirmation of inhibitors against recombinant Mtb PanC (AID 375);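 note: 0% = full reaction with vehicle and 100% = no enzyme background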
Conditions: coupled enzyme assay; at 10 µM, active compounds read high

Sequence of Pantothenate synthetase (Mycobacterium tuberculosis (strain ATCC 25618 / H37Rv)) (P9WIL5 whole entry, looked up): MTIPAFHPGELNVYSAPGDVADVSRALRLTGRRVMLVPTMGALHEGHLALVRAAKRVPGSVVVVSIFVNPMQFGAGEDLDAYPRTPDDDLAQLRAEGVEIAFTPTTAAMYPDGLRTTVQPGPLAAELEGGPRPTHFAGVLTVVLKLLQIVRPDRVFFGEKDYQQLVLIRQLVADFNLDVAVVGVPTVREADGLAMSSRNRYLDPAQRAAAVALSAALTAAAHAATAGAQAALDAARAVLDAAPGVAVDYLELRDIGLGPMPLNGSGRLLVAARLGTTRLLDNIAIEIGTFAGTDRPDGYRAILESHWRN

| Structure (SMILES) | inhibition |
| --- | --- |
| Cc1ccccc1C1CC(c2ccccc2)Nc2ncnn21 (stereo not drawn) | 12% (inactive) |
| Cc1cc(C)c2c(n1)nn1c(NCCCN3CCOCC3)cc(C)nc21 | 9% (inactive) |
| COC(=O)Cn1c(CN2CCN(c3ccccc3F)CC2)nc2c1c(=O)n(C)c(=O)n2C | 0% (inactive) |
| CC12CN3CC(C)(CN(C1)C3c1ccc(Cl)cc1Cl)C2=O (stereo not drawn) | 0% (inactive) |
| Cc1cn2c(-c3ccncc3)nnc2s1 | 0% (inactive) |
| COC(=O)Cn1c(CN2CCOCC2)nc2c1c(=O)n(C)c(=O)n2C | 0% (inactive) |
| Cc1cc(=O)[nH]c(SCC(=O)NCc2ccco2)n1 | 0% (inactive) |
| CC(C)c1nnc(NC(=O)Cc2cccs2)s1 | 0% (inactive) |
| CCOc1ccc2nc(NC(=O)C3CCCN(S(=O)(=O)c4c(C)noc4C)C3)sc2c1 (stereo not drawn) | 0% (inactive) |
| CN1CCc2nc(SCCOc3ccccc3)c(C#N)cc2C1 | 0% (inactive) |
| COc1ccccc1NC(=O)c1nnn(CC(=O)Nc2ccccc2)c1N | 1% (inactive) |
| CCOC(=O)c1cc(C(C)(C)C)oc1CN | 0% (inactive) |
| COc1ccc(OCCSc2nc3ccccc3n2CC(=O)O)cc1 | 2% (inactive) |
| O=C(Oc1ccccc1)c1cccc(COC(=O)c2cnccn2)c1 | 5% (inactive) |
| COC(=O)c1ccc(NC(=O)Cn2nnc3ccccc32)cc1 | 0% (inactive) |
| Cc1cccc(OCc2nc(C#N)c(NCCN(C)C)o2)c1 | 1% (inactive) |
| CCC(=O)O[C@@H]1CC(=O)O[C@H](C)CC=CC=C[C@@H](O)[C@H](C)C[C@H](CC=O)[C@H](O[C@H]2O[C@H](C)[C@@H](O[C@H]3C[C@@](C)(O)[C@@H](OC(=O)CC)[C@H](C)O3)[C@H](N(C)C)[C@H]2O)[C@H]1OC | 4% (inactive) |
| Cn1nnnc1SCC(=O)NCc1ccco1 | 5% (inactive) |
